Drawing on PubChem BioAssay AID588651 (The Scripps Research Institute Molecular Screening Center, 2011), this text covers outcome for 34 molecules.

Each structure is given as a SMILES string. Calls of active or inactive are those of the source. Rule as the data show it: active = inhibition above about 65%; inactive = the rest.

The assay relates to Antitargets. The experiment in a line: Fam108b inhibitors and proteome off-target selectivity – biochemical, gel-based ABPP, recombinant soluble Fam108b, HTS hits, complex proteome, late-stage follow-up (AID 588651).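 Also: Fam108b spiked into mouse brain membrane proteome; tested at 20 µM.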 Conditions: FP-rhodamine labeling in proteome.
With `CCc1cc(C(Cc2ccc3ccccc3n2)=NO)c(O)cc1O`, the result was active.
Next, `COc1ccc(S(=O)(=O)/N=C2\C=C(Nc3ccc(O)cc3)C(=O)c3ccccc32)cc1`: “inactive”; `O=c1oc(-c2ccccc2Cl)nc2ccsc12`: “inactive”.
For `O=C(NCC1CC1)c1ccc(Nc2nc3ccc(Br)cc3[nH]2)cc1`, the outcome was inactive.
Next, `Brc1csc(C=NNc2nc3ccccc3s2)c1`: “inactive”; `Cc1ccccc1NC1=C/C(=N\S(=O)(=O)c2cccs2)c2ccccc2C1=O`: “inactive”; `COc1ccc(-c2csc3nc(-c4ccccc4OC)oc(=O)c23)cc1`: “inactive”.
Next, `O=C1NC(=S)/C(=C\c2ccc(-c3ccccc3Cl)o2)S1`: “inactive”; `Fc1ccc2nc(Nc3nc4cc5c(cc4s3)OCO5)sc2c1`: “inactive”.
For `O=C(Nc1ccc(N2CCCC2)c(S(=O)(=O)Nc2cccc(C(F)(F)F)c2)c1)c1cccs1`, the result was inactive.
In the case of `CC1CCN(S(=O)(=O)c2ccc(C(=O)Nc3ccccc3-c3nc4ccccc4[nH]3)cc2)CC1`, the outcome was inactive.
As for `COc1ccc(-c2csc3nc(-c4ccccc4F)oc(=O)c23)cc1`, the result was inactive.
Next, `COc1cc2cc(C(=O)NN=Cc3ccccc3Cl)[nH]c2cc1OC`: “inactive”.
Next, `Nc1cc2nsnc2cc1Br`: “inactive”; `COc1ccc2oc(=O)c(-c3csc(Nc4cccc(O)c4)n3)cc2c1`: “inactive”; `COc1cccc(C=NNC(=O)c2[nH]c(C)c(C(=O)NN=Cc3cccc(OC)c3O)c2C)c1O`: “active”.
As to `O=C(NN=Cc1ccc(O)cc1)c1cccc(NN=Cc2ccc(O)cc2)c1`, the result was active.
On to `Cc1[nH]c2c(C)cccc2c1CCNC(=O)c1ccc2c(c1[N+](=O)[O-])C(=O)c1ccccc1C2=O`, for which the result was inactive.
Next, `O=C(O)CCCNc1cc(N2CCN(C(=O)c3ccco3)CC2)c2noc3c2c1C(=O)c1ccccc1-3`: “inactive”; `N=c1oc2cc(O)ccc2cc1C(=O)Nc1ccc(Br)cc1`: “inactive”; `CC1(C)CC(=O)C2=C(C1)c1c(ccc3ccccc13)NC2c1cc([N+](=O)[O-])cc([N+](=O)[O-])c1O` (centres undefined): “inactive”.
Next, `COc1ccc(/C=C2\SC(=S)N(CC(=O)OCC(=O)Nc3cc(Cl)cc(Cl)c3)C2=O)cc1`: “inactive”; `Oc1nc(Nc2cccc(Cl)c2)sc1/C=C1\C=Nc2ccccc21`: “active”.
Next, `CCn1nc([N+](=O)[O-])c(C(C#N)c2nc3cc(C(F)(F)F)ccc3s2)c(Cl)c1=O` (centres undefined): “inactive”; `O=C(O)C1Nc2ccc(Br)cc2C2C=CCC12` (centres undefined): “inactive”.
Take `Cc1ccnc(N=Cc2nc(-c3ccccc3Br)oc2O)c1`: the result was inactive.
Next, `O=C1C(Cl)=C(N2CCC(C(=O)O)CC2)C(=O)c2ccccc21`: “inactive”; `CC(C)(C)c1nc2scc(-c3cccs3)c2c(=O)o1`: “inactive”.
Next, `CN(C)S(=O)(=O)c1cccc(NC(=O)COC(=O)c2cc(-c3cccc(Br)c3)nc3ccccc23)c1`: “inactive”; `Cn1c2ccccc2c2cc(C=NNC(=O)c3cc(O)ccc3O)ccc21`: “inactive”; `Cc1c(O)ccc(C=NNc2nc(-c3cccnc3)nc3ccccc23)c1O`: “active”.
`Cc1nc2scc(-c3ccccc3)c2c(=O)o1`: the outcome was inactive.
Next, `COc1ccc(C=NNC(=O)c2ccc(O)cc2)cc1CN1CCCc2ccccc21`: “inactive”.
Next, `Oc1ccc(C=NNc2ccnc3cc(Cl)ccc23)c(O)c1O`: “active”.
